# Test results reported in PubChem BioAssay.
# The source made the active and inactive calls. Unless noted, how the calls were made is not given here.
# Experiments:
# [1] = HepG2 liver cancer cell viability effects, profiling panel, resazurin fluorescence, 24 h, PK04 Diversity Set (AID 1172); details: higher = more signal
# [2] = basal S. cerevisiae growth modulation, no modifier, primary screen, OD600, strain BY4716, 24 h, basal condition (AID 1173); details: OD600, 24 h, higher = more signal, called active from +8 up or from −8 down
# [3] = MM1S myeloma cell viability, profiling panel, resazurin fluorescence, basal, 24 h, PK04 Diversity Set (AID 1174); details: higher = more signal, called active from +8 up or from −8 down;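 further: MM1S multiple myeloma cell line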
# [4] = target: Dihydroorotate dehydrogenase (quinone), mitochondrial (Plasmodium falciparum (isolate 3D7)) (UniProt Q08210); test: PfDHODH enzyme inhibitors, primary screen, biochemical, C-terminal His tag, absorbance 600 nm (AID 1175); details: DCIP absorbance 600 nm, higher = more signal, called active from +8 up or from −8 down;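 further: recombinant parasite enzyme with a five histidine tag at its C terminus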
# Chain of Dihydroorotate dehydrogenase (quinone), mitochondrial (Plasmodium falciparum (isolate 3D7)) (Q08210 whole entry, looked up): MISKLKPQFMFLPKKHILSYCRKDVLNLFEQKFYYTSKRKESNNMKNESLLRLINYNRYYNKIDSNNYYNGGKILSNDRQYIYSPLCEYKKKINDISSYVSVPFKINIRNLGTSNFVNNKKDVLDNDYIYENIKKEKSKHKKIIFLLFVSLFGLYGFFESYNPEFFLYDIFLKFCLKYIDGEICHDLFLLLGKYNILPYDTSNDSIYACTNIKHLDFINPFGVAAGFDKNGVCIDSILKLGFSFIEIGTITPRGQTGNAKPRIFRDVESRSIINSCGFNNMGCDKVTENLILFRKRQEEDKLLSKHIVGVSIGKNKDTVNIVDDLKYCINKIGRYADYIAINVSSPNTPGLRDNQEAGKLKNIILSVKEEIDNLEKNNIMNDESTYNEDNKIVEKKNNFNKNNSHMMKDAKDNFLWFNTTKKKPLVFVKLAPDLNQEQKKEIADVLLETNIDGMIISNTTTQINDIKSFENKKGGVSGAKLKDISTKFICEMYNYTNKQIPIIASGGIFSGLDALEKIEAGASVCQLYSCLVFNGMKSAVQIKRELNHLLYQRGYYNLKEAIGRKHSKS
# [5] = P. aeruginosa biofilm formation inhibitors, primary screen, strain PAO1, LB-PBS medium, absorbance 600 nm (AID 1176); details: P. aeruginosa PAO1 growth/biofilm, A600, 12 h; higher = more signal
# [6] = S. cerevisiae RM11-1a growth modifiers, primary screen, strain RM11-1a, OD600, basal, 24 h (AID 1177); details: OD600, 24 h, higher = more signal, called active from +8 up or from −8 down;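 further: cultures grown under basal conditions with no added stressor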
# [7] = E. coli acrAB mutant growth effects, primary screen, E. coli filamentation inducers, strain DRC39, OD650, 24 h (AID 1178); details: higher = more signal, called active from +8 up or from −8 down;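 further: growth measured as culture turbidity by optical density at 650 nm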
# [8] = E. coli acrAB mutant growth effects, primary screen, E. coli filamentation inducers, strain DRC39, OD650, 48 h (AID 1179);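 further: screen aims at cell division blockers that make cells filament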; details: E. coli DRC39 delta-acrAB growth, higher = more signal, called active from +8 up or from −8 down
# [9] = RPMI8226 myeloma cell viability, profiling panel, resazurin fluorescence, basal, 24 h, PK04 Diversity Set (AID 1180); details: higher = more signal;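 further: RPMI8826 multiple myeloma cell line at 5000 cells per well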
# [10] = target: E3 ubiquitin-protein ligase XIAP (Homo sapiens) (UniProt P98170); test: XIAP binders, primary screen, biophysical, small-molecule microarray, fluorescence 635 nm (AID 1181); details: small-molecule microarray binding, higher = more signal;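 further: score merges 667 nm emission and signal to noise over triplicate slides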
# Chain of E3 ubiquitin-protein ligase XIAP (Homo sapiens) (P98170 whole entry, looked up): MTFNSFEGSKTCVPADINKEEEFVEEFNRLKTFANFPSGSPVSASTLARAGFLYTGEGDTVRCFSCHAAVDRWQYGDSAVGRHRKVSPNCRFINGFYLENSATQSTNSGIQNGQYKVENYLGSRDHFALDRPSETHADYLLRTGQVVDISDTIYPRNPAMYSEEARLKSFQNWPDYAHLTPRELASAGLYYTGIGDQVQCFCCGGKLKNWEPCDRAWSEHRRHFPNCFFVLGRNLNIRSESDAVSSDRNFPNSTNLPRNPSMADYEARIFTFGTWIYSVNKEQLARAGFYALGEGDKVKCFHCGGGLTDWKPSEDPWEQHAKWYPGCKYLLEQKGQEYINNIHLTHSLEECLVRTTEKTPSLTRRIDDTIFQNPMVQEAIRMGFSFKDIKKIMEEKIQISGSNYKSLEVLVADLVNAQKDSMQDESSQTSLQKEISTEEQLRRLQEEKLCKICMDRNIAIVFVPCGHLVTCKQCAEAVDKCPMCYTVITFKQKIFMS
# [11] = system: XIP peptide (Xip251-270) binding; test: small-molecule binders of XIP peptide, primary screen, biochemical, small-molecule microarray, fluorescence 635/667 nm, 0.1 µg/mL protein (AID 1182); details: fluorescent protein binding, 635 nm, higher = more signal, called active from +8 up or from −8 down
# XIP peptide (Xip251-270) = test: small-molecule binders of XIP peptide, primary screen, biochemical, small-molecule microarray, fluorescence 635/667 nm, 0.5 µg/mL protein (AID 1183); details: small-molecule microarray binding, fluorescence 635 nm; higher = more signal
# [12] = Plasmodium falciparum growth inhibition, primary screen, strain 3D7, DAPI fluorescence, 100 nL (AID 1184);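 further: parasites grown inside human red blood cells in medium with human serum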; details: P. falciparum 3D7 growth, 3 d, higher = more signal
# [13] = target: Homeobox protein Hox-A13 (Mus musculus) (UniProt Q62424); test: inhibitors of HoxA13-DNA binding, primary screen, biochemical, fluorescence polarization, labeled oligonucleotide (AID 1185); details: 15 min, higher = more signal, called active from +8 up or from −8 down
# Chain of Homeobox protein Hox-A13 (Mus musculus) (Q62424 whole entry, looked up): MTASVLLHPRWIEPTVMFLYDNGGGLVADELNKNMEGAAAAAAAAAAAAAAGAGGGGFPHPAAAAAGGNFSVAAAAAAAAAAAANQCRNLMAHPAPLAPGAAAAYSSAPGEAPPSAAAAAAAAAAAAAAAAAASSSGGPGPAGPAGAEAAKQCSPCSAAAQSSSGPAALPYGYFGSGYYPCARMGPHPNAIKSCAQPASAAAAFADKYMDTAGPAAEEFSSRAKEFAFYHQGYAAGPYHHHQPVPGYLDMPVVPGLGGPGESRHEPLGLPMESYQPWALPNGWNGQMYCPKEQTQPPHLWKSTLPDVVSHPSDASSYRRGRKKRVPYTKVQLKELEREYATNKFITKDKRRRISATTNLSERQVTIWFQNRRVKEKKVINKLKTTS
# [14] = inhibitors of hydroxyurea-induced Chk1 phosphorylation, primary screen, imaging, HeLa, phospho-Chk1 antibody, percent positive cells (AID 1186); details: hydroxyurea-induced phospho-Chk1 immunofluorescence imaging, higher = more signal
# [15] = inhibitors of hydroxyurea-induced Chk1 phosphorylation, primary screen, imaging, HeLa, phospho-Chk1 nuclear intensity (AID 1187); details: hydroxyurea-induced phospho-Chk1 immunofluorescence imaging, higher = more signal
Compound,z-score [1],z-score [2],z-score [3],composite z-score [4],z-score [5],z-score [6],z-score [7],z-score [8],z-score [9],composite z-score [10],composite z-score [11],composite z-score (XIP peptide (Xip251-270)),z-score [12],z-score [13],z-score [14],z-score [15]
C=CC[C@@H](OC(=O)Nc1ccc(OC)cc1)c1ccc(O)c(F)c1,-1.33,-16.3 (active),-1.32 (inactive),-2.55 (inactive),0.79 (inactive),-22 (active),0.924 (inactive),0.41 (inactive),-0.895,-0.0441,1.29 (inactive),-1.1,0.765,-3.65 (inactive),0.0919 (inactive),0.0113 (inactive)
CN(C)C(=O)[C@@]1(Cc2ccccc2CN=[N+]=[N-])N=C(c2ccc(OCCCO)cc2)O[C@H]1c1ccccc1N=[N+]=[N-],-0.699,0.37 (inactive),-2.96 (inactive),1.3 (inactive),0.522 (inactive),1.22 (inactive),0.776 (inactive),-0.893 (inactive),-3.85,0.202,0.458 (inactive),0.822,-2.02,-0.638 (inactive),-0.0351 (inactive),-0.336 (inactive)
COc1ccc([Si](C)(C)[C@@H]2[C@@H](CC(=O)N(CCO)Cc3ccccc3)O[C@]3(C(=O)N(Cc4cccc(N5CCCCC5=O)c4)c4ccccc43)[C@H]2C)cc1,-0.369,0.594 (inactive),-1.72 (inactive),-1 (inactive),1.63 (inactive),2.63 (inactive),0.899 (inactive),0.246 (inactive),-1.74,-0.138,0.0247 (inactive),0.709,-2.44,-1.13 (inactive),0.405 (inactive),0.797 (inactive)
O=C1C[C@]2(c3ccc([N+](=O)[O-])cc3)C(=O)N(C3CC3)c3cc(CO)ccc3[C@H]2N1CC12CC3CC(CC(C3)C1)C2,-0.742,0.359 (inactive),-0.118 (inactive),-3.84 (inactive),0.677 (inactive),0.866 (inactive),-0.292 (inactive),-0.616 (inactive),0.0683,-0.158,0.196 (inactive),0.463,-1.38,-0.902 (inactive),-0.0994 (inactive),-0.497 (inactive)
COC(=O)[C@@]1(Cc2ccc(OC)cc2)[C@H]2c3cc(C(=O)N(C)C)n(Cc4ccc(OC(F)(F)F)cc4)c3C[C@H]2CN1C(=O)c1ccccc1,-0.409,0.633 (inactive),-6.89 (inactive),0.546 (inactive),0.619 (inactive),1.63 (inactive),-0.728 (inactive),-0.804 (inactive),-3.56,0.422,-0.202 (inactive),0.112,-1.42,-5.65 (inactive),0.154 (inactive),-0.666 (inactive)
CCOC(=O)C[C@H]1[C@H](OC(=O)Cc2ccc3c(c2)OCO3)[C@@H](NC(=O)c2ccc3ccccc3n2)c2cc(OCCCO)ccc2N1C(=O)c1ccc2ccccc2n1,0.482,-1.22 (inactive),-0.145 (inactive),-0.574 (inactive),0.325 (inactive),-2.19 (inactive),2.08 (inactive),1.57 (inactive),-0.172,-0.0773,-0.113 (inactive),0.66,-2.58,-2.98 (inactive),-0.663 (inactive),-0.162 (inactive)
C=CCNC(=O)[C@@H]1[C@H]2C(=O)O[C@H](c3ccccc3)[C@H](c3ccccc3)N2[C@H](c2ccccc2OCCO)[C@@]12C(=O)N(C(=O)OCCOC)c1ccc(C#CC3(O)CCCCCC3)cc12,-0.405,0.605 (inactive),-2.57 (inactive),-1.91 (inactive),2.12 (inactive),0.766 (inactive),0.0265 (inactive),-0.609 (inactive),-3.27,0.133,0.99 (inactive),0.674,-2.21,-2.56 (inactive),-0.0659 (inactive),0.294 (inactive)
[N-]=[N+]=NCc1ccccc1[C@H]1OC(c2ccc(OCCCO)cc2)=N[C@@]1(Cc1ccccc1N=[N+]=[N-])C(=O)NCC(O)CO (stereo partly drawn),-0.144,-1.39 (inactive),-0.898 (inactive),-0.407 (inactive),0.758 (inactive),0.313 (inactive),-0.0245 (inactive),-0.188 (inactive),-1.06,0.133,0.665 (inactive),0.603,-2.31,-4.17 (inactive),-0.266 (inactive),0.0665 (inactive)
CC(C)[Si](C#CCCCC#N)(O[C@H](c1ccccc1)c1cn(Cc2ccccc2)nn1)C(C)C,-0.538,-6.51 (inactive),0.118 (inactive),-0.0054 (inactive),0.584 (inactive),-0.431 (inactive),-0.25 (inactive),0.0331 (inactive),0.424,-0.0025,0.206 (inactive),0.391,0.559,-1.61 (inactive),-0.727 (inactive),-0.29 (inactive)
COc1ccc(C#Cc2ccc3c(c2)[C@]2(C(=O)N3)[C@H](c3ccc(O)cc3)N3[C@H](c4ccccc4)[C@H](c4ccccc4)OC(=O)[C@H]3[C@@H]2C(=O)Nc2nc3ccccc3s2)cc1,-1.11,-0.155 (inactive),0.415 (inactive),-15.8 (active),1.21 (inactive),1.2 (inactive),0.198 (inactive),0.0227 (inactive),1.07,0.289,-0.52 (inactive),0.77,-1.31,-0.76 (inactive),0.372 (inactive),0.669 (inactive)
CS(=O)(=O)CCOC(=O)C1=CC(CCCO)=CC(c2ccc(CN3CCCC3)cc2)N(Cc2sc3ccccc3c2Cl)C=C1C(=O)OCCS(C)(=O)=O (stereo not drawn),-0.518,-2.76 (inactive),-0.0646 (inactive),-0.449 (inactive),-0.259 (inactive),0.34 (inactive),0.285 (inactive),0.309 (inactive),-0.0127,-0.247,0.814 (inactive),0.746,-3.03,1.07 (inactive),0.316 (inactive),0.969 (inactive)
COc1ccc(C#Cc2ccc3c(c2)[C@]2(C(=O)N3)[C@H](c3ccc(OCCO)cc3)N3[C@H](c4ccccc4)[C@H](c4ccccc4)OC(=O)[C@H]3[C@@H]2C(=O)NC[C@H](O)c2ccccc2)cc1,0.0814,3.07 (inactive),-0.883 (inactive),-18.4 (active),2.34 (inactive),4.84 (inactive),0.595 (inactive),0.863 (inactive),-1.08,0.18,0.47 (inactive),0.691,-1.78,-1.01 (inactive),-0.387 (inactive),-0.263 (inactive)
CCCCCCCCCCC(O)C1C=CC2C(=O)N(c3ccccc3)C(=O)C2N1Nc1ccc(C#N)cc1 (stereo not drawn),-2.08,1.18 (inactive),-0.653 (inactive),0.481 (inactive),0.571 (inactive),1.25 (inactive),-0.275 (inactive),0.598 (inactive),-2.09,1.38,1.53 (inactive),0.419,-0.562,-1.23 (inactive),0.0905 (inactive),0.15 (inactive)
COc1ccc(CCNC(=O)[C@@H]2c3ccccc3C(=O)N(C3CCCCC3)[C@H]2c2ccc(CO)cc2)cc1,-0.0966,0.162 (inactive),-0.298 (inactive),0.77 (inactive),1.32 (inactive),0.726 (inactive),-0.712 (inactive),-1.39 (inactive),0.978,-0.0349,0.09 (inactive),0.658,-1.76,-3.32 (inactive),0.183 (inactive),-0.0923 (inactive)
NCCCCCNC(=O)[C@H]1C[C@H]2C(=O)N3CCC[C@H]3C(=O)N2[C@H]1c1cccc(OCCO)c1,-1.25,-0.0559 (inactive),-0.02 (inactive),0.322 (inactive),-0.252 (inactive),-0.132 (inactive),-0.658 (inactive),-1.33 (inactive),-0.29,0.256,1.19 (inactive),0.707,-1.24,-2.47 (inactive),-0.0667 (inactive),0.53 (inactive)
COC(=O)C1=CC(CCCO)=CC(c2cccs2)N(Cc2cccc(OC(F)(F)F)c2)C=C1C(=O)OC (stereo not drawn),-0.872,-0.487 (inactive),-1.46 (inactive),-3.05 (inactive),0.82 (inactive),0.0036 (inactive),0.581 (inactive),0.153 (inactive),-1.16,-0.0756,0.348 (inactive),0.706,-1.78,-7.24 (inactive),0.128 (inactive),0.39 (inactive)
O=C1C2C=CC(C(O)c3ccco3)N(Nc3ccccc3F)C2C(=O)N1c1ccccc1 (stereo not drawn),0.162,-0.258 (inactive),-0.936 (inactive),0.334 (inactive),1.04 (inactive),0.101 (inactive),-0.887 (inactive),-0.921 (inactive),-0.684,0.318,0.36 (inactive),-0.139,1.09,-1.61 (inactive),0.456 (inactive),0.257 (inactive)
COC(=O)c1c(CC[C@@H](CO)NC(=O)N[C@@H](C)Cn2cc(-c3ccccn3)nn2)oc(C(C)=O)c1C(=O)OC,-0.962,-0.369 (inactive),0.0168 (inactive),-2.74 (inactive),-0.109 (inactive),-0.37 (inactive),-0.207 (inactive),-0.605 (inactive),-0.921,0.0808,1.29 (inactive),0.881,-1.89,0.452 (inactive),-0.207 (inactive),0.363 (inactive)
